# PubChem BioAssay AID1347417 (National Center for Advancing Translational Sciences (NCATS), 2020)
# In all, about 120,000 compounds went through this assay and about 5,300 (4.4%) were called active. Roughly 22% stayed inconclusive and do not appear here. What follows is part of a selection rich in actives, with near analogues and random picks from the rest. A number with no mark means an inactive call. Calls follow the shape of the dose curve; as a rule, active = well fitted inhibition curve with a large enough effect; inconclusive = small, poorly fitted or top-dose-only effect; inactive = no such curve, though single readings can be large or run the other way.
# Experiment: qHTS Primary assay for Inhibitors of Plasmodium falciparum Dd2 growth in vitro; also: nearly all actives have a fitted effect of over 65% in size;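 as to activity, negative = inhibition: plate controls were DMSO vehicle for no effect and reference drug for full effect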
# Details: P. falciparum Dd2 growth, SYBR Green, 72 h; series mostly up to 28.9 µM; activity, negative = inhibition: at the top concentration
# Description: Malaria, a parasitic disease spread to humans through the bite of a Plasmodium infected Anopheles mosquito, continues to be a global health burden affecting millions of people, with an estimated 228 million cases and 405,000 deaths in 2018. Concerns about safety and limitations of current antimalarial treatments strongly emphasize the need to develop new therapeutic options. The scarce number of chemotypes and validated drug targets with efficacy against the liver stage, have hindered development of new antimalarials. To address this, a chemoprophylactic drug discovery effort was conducted through a combined phenotypic high-throughput asexual blood stage and liver stage screen, providing a robust foundation to identify liver-stage active lead chemotypes. Compounds were initially screened against Plasmodium falciparum Dd2 strain parasites using a in vitro SYBRGreen-1 based 72 hr proliferation assay to identify novel chemotypes to advance to liver stage assays. NIH/NCATS Early Translation Branch Assay Submitter (PI): Anton Simeonov Ph.D.
# Malaria-vivax Assay Protocol: PROTOCOL TABLE (as described by Inglese et al., 2007) SEQUENCE No. (e.g., 1, 2, 3, etc.); […] (e.g., Cells, Incubation, Reagent, etc.); VALUE; DESCRIPTION SEQUENCE, Parameter, Description 1; Reagent; 3 uL complete malaria growth medium, 1536 TC treated Black clear bottom plate 2; Controls; 23 nL positive control artesunate (300 nM final) to column 1; Neutral control DMSO to columns 2-4 3; Compound; 23 nL of compounds in dose response concentration (29 uM to 0.5 nM final) 4; Reagent; 5 uL malaria infected red blood cells (2.5% hematocrit final, 0.3% parasitemia 5; Time; 72 hours at 37C (5% O2, 5% CO2, 90% N2; 95% Rh) 6; Reagent; 2 uL lysis buffer/SYBRGreen-1, 25 sec shake immediately following dispense 7; Time; ~16 hours at 37C (5% O2, 5% CO2, 90% N2; 95% Rh) 8; Detector; EnVision (PerkinElmer) bottom read at 485/14nm excitation and 535/25 nm emission NOTES (numbers refer to sequence above): 1; Complete Malaria Growth Media: 1X RPMI-1640 w/L-glutamine, 5.5g/L Albumax II, 367 uM Hypoxanthine, 25 mM HEPES, 0.25% Sodium Bicarbonate, 35 uM Gentamicin sulfate 2; Controls were added using the Kalypsis Pintool (Wako USA) equipped with 1536 pinhead 3; Compounds were added in a 7-point, titration with a high final concentration of 29 uM by Pintool from seven inter-plate titrations of library plates and two DMSO control plates at the beginning and end (see Yasgar et al., 2008). 4; Red blood cells infected with Plasmodium falciparum Dd2 parasites were used. 6; Lysis buffer: 20 mM Tris-HCl, 10 mM EDTA, 0.16% Saponin, 1.6% Triton-X, 10X SYBR Green. REFERENCE: Inglese J, Shamu CE, Guy RK. 2007. Reporting data from high-throughput screening of small-molecule libraries. Nat Chem Biol. doi:10.1038/nchembio0807-438 Yasgar A, Shinn P, Jadhav A, Auld D, Michael S, Zheng W, Austin CP, Inglese J, Simeonov A. 2008. Compound Management for Quantitative High-Throughput Screening. J Lab Autom 13:79-89. doi:10.1016/j.jala.2007.12.004
# Potency is read from the fitted curve at half-maximal effect.
SMILES,"activity, negative = inhibition",Potency,outcome
COC[C@H]1CCCN1Cc1nc(C2(O)CCN(CC3CCCCC3)CC2)cs1,,10 µM (active),
Cc1nn(Cc2ccccc2)c(C)c1[C@@H]1C=C[C@@H](NC(=O)NC(C)C)C1,,,inactive
O=C(N[C@@H]1CN(Cc2c(F)cccc2F)C[C@H]1CO)c1ccccc1,-18.3%,,
COc1ccc(/C=C/c2nc(C#N)c(NCc3ccc(F)cc3)o2)cc1OC,,,inactive; activator; fitted 1.9953 uM
O=C1OC[C@@H]2CCN(Cc3cnc4ccccc4c3)Cc3ccc(F)cc3N12,,5.62 µM (active),
O=C(Nc1ccc2ncnc(N3CCCCC3)c2c1)c1cccc(Cl)c1,-14.6%,,
CO[C@H]1[C@H](NC(=O)c2cnc3ccccc3c2)c2ccccc2C12CCNCC2,-5.04%,,
COc1ccccc1-c1cc(C(F)(F)F)nc(S(=O)(=O)CCCC(=O)Nc2ccc(F)cc2F)n1,,8.91 µM (active),
CCOC(=O)N1CCc2c(sc3c2C(=O)NC(c2ccccc2F)N3)C1 (stereo not drawn),-16.9%,,
Cc1ccc(NC(=O)C(=O)NCC(c2cccnc2)N2CCOCC2)cc1 (stereo not drawn),6.96%,,
COc1cccc(C(=O)N2C(C(=O)NC(C)C)COC23CCN(C(=O)c2cccc(F)c2)CC3)c1 (stereo not drawn),-18.1%,,
CCc1nc2c(c(-c3ccc(OC)cc3)n1)CCN(CC1CCCCC1)CC2,-26.7%,,
CS(=O)(=O)c1cnc(NCCc2cnc[nH]2)nc1C1CCCNC1 (stereo not drawn),-2.1%,,
COCCn1ncc(N2CCC(C(=O)NCc3ccc(C)o3)C2)cc1=O (stereo not drawn),-20.4%,,
CCn1c2c(c(=O)n1Cc1ccccc1)CCN(C(=O)Cc1ccc3c(c1)OCO3)C2,-4.73% [at 44.1 µM],,
COc1ccc(-c2nc(CN3CCOC(CN)C3)c(C)o2)c2ccccc12 (stereo not drawn),,12.6 µM (active),
CCc1nc(-c2cc(S(=O)(=O)N3CCN(c4ccc(OC)cc4)CC3)ccc2OC)no1,-2.1%,,
COc1ccc(S(=O)(=O)N2CCN(c3ccc(F)cc3)CC2)cc1-c1noc(C)n1,-4.06%,,
Cc1ccc(-n2c(=O)c3cccnc3n2CC(=O)Nc2ccccc2C(F)(F)F)cc1C,,8.91 µM (active),
CC1CCC2(CC1)OCC(C(=O)NCc1ccc3c(c1)OCO3)N2C(=O)c1ccccc1F (stereo not drawn),,,inactive
COC(=O)c1cc(NC(=O)CCS(=O)(=O)c2cc(Br)cc3c2N(C(=O)C2CC2)CC3)cc(C(=O)OC)c1,9.63%,,
Cn1nccc1CN1CC(Oc2ccc(F)c(F)c2)C1,,,inactive [at 44.1 µM]
COCc1nncn1C1CCN(C(=O)c2ccccc2F)CC1,-7.03%,,
O=C1CC2CCN(Cc3cccnc3)CC2CCN1 (stereo not drawn),9.65% [at 44.1 µM],,

SMILES,"activity, negative = inhibition",Potency,outcome
O=C1CCNCCCOCCN1,15.7%,,
Cc1cccc(NC(c2cccc(F)c2)c2ccc3ccc(C)nc3c2O)n1 (stereo not drawn),,6.31 µM (active),
COCCN1C(=O)[C@H]2CN(Cc3ccsc3)C[C@H]2C1=O,16.4%,,
COc1nccnc1NC1CCN(C(=O)CCc2c(C)noc2C)CC1,30.5% [at 5.79 µM],,
CCc1ccc(Sc2cc(C(=O)NCCCOC(C)C)c3ccccc3n2)cc1,-12.5%,,
CN(Cc1ccccc1)C[C@H]1CN2CC[C@H]1C[C@@H]2CNC(=O)Nc1ccsc1,,10 µM (active),
COC(=O)C1=C(C)N=C2SC=C(CC(=O)NCc3ccco3)N2C1c1cccc(F)c1 (stereo not drawn),,,inactive
CCNC(=O)N1CCCC1c1noc(CCC(=O)NCCc2nc3ccccc3[nH]2)n1 (stereo not drawn),,,inactive; activator; fitted 3.9811 uM
Cn1c(C(=O)Nc2cccc(C(F)(F)F)c2)cc2c(=O)n3ccccc3nc21,-9.41%,,
O=C(NC(C(=O)N1CCCCC1)C1CCN(C(=O)c2ccc(Cl)cc2)CC1)c1ccccc1 (stereo not drawn),,5.01 µM (active),
CCOC(=O)c1ccccc1NC(=O)c1sc2nc(-c3ccc(F)cc3)cn2c1C,93.4%,,
N#Cc1ccc(CC(=O)N2CC(CNc3cccnc3)C3(C2)CN(c2ccccc2)C3)cc1 (stereo not drawn),-11.1% [at 44.1 µM],,
Cc1ccc(N(CC(=O)NCC(C)c2ccccc2)S(=O)(=O)N(C)C)cc1 (stereo not drawn),24.7%,,
CCOc1ccccc1C(=O)Nc1ccc2c(c1)N(C)C(=O)c1ccccc1S2,-8.57%,,
COc1cccc(-c2ccnc3nc(Cc4cc(F)cc(F)c4)nn23)c1,,10 µM (active),
CCn1c(C2CCCN(C(=O)NCC(C)C)C2)nn(C)c1=O (stereo not drawn),11.7%,,
Clc1ccc(-c2nnc3n2CCN(Cc2cccc4ccccc24)C3)cc1,5.45%,,
Cc1nn(CC(=O)NCC2CCCO2)c(=O)c2nc(C(C)C)sc12 (stereo not drawn),-21.8%,,
CNC(=O)[C@H]1C[C@H](Oc2ccccc2)CN1C(=O)c1ccccc1,-11%,,
O=C1OC[C@@H]2CCN(Cc3ccncc3)Cc3ccc(F)cc3N12,-5.94% [at 44.1 µM],,
COC[C@@H]1CN(Cc2ccc(F)c(OC)c2)C[C@H]1C(=O)N(C)C,-18.7%,,
CC(C)CC(=O)NCC(c1ccc2c(c1)OCO2)N1CCN(c2ccc(F)cc2)CC1 (stereo not drawn),,10 µM (active),
CCC(CC)c1cc([C@H]2CN3CC[C@H]2C[C@@H]3CNS(=O)(=O)Cc2ccccc2)nc(-c2ccncc2)n1,-9.02%,,
O=c1n(-c2ccncc2)nc2n1CCN([S+](=O)([O-])c1cccc(C(F)(F)F)c1)C2,21.7%,,
